Compound activity deposited in PubChem by National Center for Advancing Translational Sciences (NCATS).
Rows were chosen to be rich in hits. Some 19% of all compounds tested hit in one or more screens of this group.
HT1080-NT tox: kills 2HG-producing HT-1080-NT fibrosarcoma cells; HT-1080-NT fibrosarcoma viability, CellTiter-Glo ATP luminescence, 48 h; actives 1.6% (n = 360,000); Potency, µM (titrated, usually from 46.1 µM), hits mostly cytotoxic; AID 686970;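 also: NT is the 2HG producing partner of a matched IDH1 knockdown line; nearly all actives have a fitted effect of over 55% in size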
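Toxicity toward the 2HG-producing NT line was scored as %Activity, normalised to DMSO and no-cell wells, from CellTiter-Glo luminescence after 48 hours' treatment.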
IL1B secr inh: inhibitors of inflammasome signaling (IL-1 beta secretion); THP-1 LPS/ATP IL-1B secretion, AlphaLISA, 16 h; active compounds read low; activity change, % at 57.5 µM; actives 4.7% (n = 360,000); in the data active = activity change below about -50%; inconclusive = mostly about -30% to -49%
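THP-1 cells pretreated 1 hr with compounds (up to 57.5 uM final), then stimulated with LPS (250 ng/mL final) plus ATP (1.25 mM final); secreted IL-1B measured by AlphaLISA after 16 hr, decreased signal indicating inhibition.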
DT40 TDP1 CPT: growth inhibition of DT40 Tdp1-/-;hTDP1 cells with camptothecin (screen for TDP1 inhibitors) | Potency, µM (series often up to 46.2 µM), actives largely listed as inhibitors | actives 12% (n = 420,000) | chicken DT40 Tdp1-/-;hTDP1 cells + 20 nM CPT, ATP luminescence, 48 h; also: nearly all actives have a fitted effect of over 55% in size
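Cell growth measured by CellTiter-Glo luminescence after a minimum 48 h, 37 C compound exposure with 20 nM CPT in Tdp1-knockout DT40 cells stably expressing hTDP1, seeded 400/well; qHTS titration format.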
HT1080 IDH1KD tx: HT-1080 IDH1 knockdown cell toxicity (counter line); HT-1080 IDH1 knockdown viability, ATP luminescence, 48 h; Potency, µM (titrated, usually from 46.1 µM), actives largely listed as cytotoxic; actives 2% (n = 360,000); AID 686971
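% activity derives from luminescence (CellTiter-Glo), normalised to DMSO and no-cell wells. HT-1080-IDH1KD cells, 750/well, had 48 h compound exposure at 37 °C.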
DT40 TDP1 no CPT: qHTS for Inhibitors of human tyrosyl-DNA phosphodiesterase 1 (TDP1): qHTS in cells in absence of CPT. Potency, µM (titrated, usually from 46.2 µM), most hits filed as inhibitors. DT40 Tdp1-/- hTDP1 cells, no CPT, ATP luminescence, 48 h. actives 15% (n = 420,000). AID 686978, 2013; also: nearly all actives have a fitted effect of over 55% in size
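Seeded 400 DT40-hTDP1 cells/well (vehicle DMSO, no 20 nM CPT); pinned compounds; ≥48 hr at 37 °C; CellTiter-Glo luminescence as viability measure.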
A number is an active result; - = inactive; ? = inconclusive; . = not tested or not shown; [ ] = another dose, or the depositor's remark. Unless noted, calls follow the shape of the dose curve; as a rule, active = well fitted curve in the direction sought with a large enough effect; inconclusive = small, poorly fitted or top-dose-only effect, or another doubt; inactive = no such curve, though single readings can be large; an effect the other way counts as inactive or inconclusive.

SMILES | HT1080-NT tox | IL1B secr inh | DT40 TDP1 CPT | HT1080 IDH1KD tx | DT40 TDP1 no CPT
Nc1scc2c(C(=O)N/N=C/c3ccc(Cl)cc3)nn(-c3ccccc3)c(=O)c12 | - | - | 8.2µM | - | 7.3µM
CCSc1ccc([C@@H]2[C@@H]3C(=O)N(CC)C(=O)[C@@H]3[C@]3(C(=O)OC)CCCN23)cc1 | - | - | ? | - | 23µM
COCCCNC(=O)c1oc2ccc(S(=O)(=O)N(C)C3CCCCC3)cc2c1C | - | - | ? | - | ?
CS(=O)(=O)c1nc(-c2ccccc2)cc(C(F)(F)F)n1 | 20.6µM | -96.2 | 1.03µM | 11.6µM | 1.16µM
O=C(COC(=O)c1ccc[nH]c1=O)NC1CC1 | - | - | - | - | -
CCSc1ccc([C@@H]2[C@@H]3C(=O)N(CC)C(=O)[C@@H]3[C@]3(C(=O)OC)CCCCN23)cc1 | - | - | 16µM | - | 23µM
CCCN(C(=O)c1cccc(-n2cccc2)c1)c1c(N)n(Cc2ccccc2)c(=O)[nH]c1=O | - | - | - | - | -
Cc1ccccc1OCC(O)Cn1c(=N)n(Cc2ccccc2)c2ccccc21 (stereo not given) | 15µM | -106 | 4.1µM | 16µM | 5.2µM
COc1ccc(C(=O)NCCS(=O)(=O)N2CCOCC2)cc1 | - | - | - | - | -
O=C(NCc1ccccc1Cl)c1ccc2nnsc2c1 | ? | - | - | - | ?
CCOc1ccccc1NC(=O)COc1coc(CN2CCc3ccccc3C2)cc1=O | - | - | ? | - | 13µM
O=C(Nc1cccc(-c2nc3ccccc3[nH]2)c1)c1ccco1 | - | - | ? | - | ?
CCN1CCN(C(=O)C2CCN(S(=O)(=O)c3ccc(Br)cc3)CC2)CC1 | - | - | - | - | ?
COc1cccc(NC(=O)C2(C)CCN2C(=O)C2CCCCC2)c1 (stereo not given) | - | - | ? | - | ?
CCOC(=O)c1cnc2ccc(OC)cc2c1NCc1ccccc1 | - | - | ? | - | ?
CCOc1ccccc1N1CCN(C(=O)c2cc(C)oc2C)CC1 | -[9.24 µM] | - | 18.4µM | ? | 23.1µM
O=C(Nc1ccc(NC(=O)c2ccccn2)cc1)C(=O)Nc1ccc2c(c1)OCCO2 | - | - | - | - | -
Cc1c(C(=O)O)oc2ccc(S(=O)(=O)NC3CCCCCCC3)cc12 | - | - | - | - | -
COc1ccc(-n2c(C)c(C(C)=O)c3cc(OC(=O)c4ccc(C)cc4)ccc32)cc1 | . | . | ? | . | 23.1µM
COc1ccc(N(CC(=O)Nc2ccc(C)cc2C)S(=O)(=O)c2c(C)n[nH]c2C)cc1 | - | - | - | ? | 18µM
Cc1c(C(=O)NCc2ccccc2Cl)sc2ncnc(N(C)C3CCCCC3)c12 | . | . | ? | . | 18.4µM
O=C(NNc1ccccc1[N+](=O)[O-])Nc1ccccc1 | - | - | 15µM | - | ?
COc1cccc(/C=C/c2onc(C)c2S(=O)(=O)N2CCC(C(=O)NC3CCCCCC3)CC2)c1 | - | - | - | - | -
CC1CN(c2nc3c(c(=O)n(C)c(=O)n3C)n2Cc2c(F)cccc2Cl)CC(C)O1 (stereo not given) | - | - | - | - | ?
CC(C)(C)C(=O)Oc1ccc(S(=O)(=O)Nc2ccccc2C(=O)NCC(=O)O)cc1 | . | . | - | . | -
SMILES | HT1080-NT tox | IL1B secr inh | DT40 TDP1 CPT | HT1080 IDH1KD tx | DT40 TDP1 no CPT
C=CCn1c(=N)n(CC(=O)OCC)c2ccccc21 | - | - | - | - | -
CCCC(O)(CCC)C(=O)NN1CCCCC1 | - | - | 23µM | - | ?
NNC(=O)c1cc(-c2ccccc2)sc1N | - | - | - | - | -
O=C(CCCOc1ccc(Cl)cc1Cl)N/N=C/c1ccc(Cl)cc1 | ? | ? | ? | ? | 23.1µM
Cc1cc(C)c(C(=O)C(C)OC(=O)c2ccc(Cl)nc2)cc1C (stereo not given) | - | - | ? | - | ?
O=C(O)CSc1ncnc2sc3c(c12)CCC3 | - | - | ? | - | ?
COc1ccc(-c2cc(NC=O)c3ncc(-c4cccc(C(F)(F)F)c4)n3c2)cc1OC | ? | -63 | 23µM | 21µM | 21µM
COC(=O)c1ccc(N(C(=O)CNC(=O)c2ccco2)C(C(=O)NCC2CCCO2)c2ccc(OC)c(OC)c2)cc1 (stereo not given) | - | - | - | - | -
CC(C)=CCCC1=CC[C@H](C(=O)O)[C@H](C(=O)O)C1 | . | . | -[9.04 µM] | . | -[9.04 µM]
CC(C)N(CC(O)COc1ccc(CC(N)=O)cc1)CC(O)COc1ccc(CC(N)=O)cc1 (stereo not given) | - | - | - | - | ?
CCOC(=O)c1c(CN2CCC(C)CC2)n(C)c2cc(Br)c(OC)cc12 | - | - | ? | - | 16.4µM
Cc1cc(Nc2ccccc2)nc(N2CCOCC2)n1 | - | - | - | - | -
Cc1ccc(-n2nnc(-c3nc(-c4cccs4)no3)c2N)cc1C | . | . | - | . | -
O=S(=O)(c1ccccc1)c1nc(-c2ccccc2Cl)oc1NCCN1CCOCC1 | - | - | ? | - | ?
COc1c(N2CCN(C(=S)NCc3ccccc3)C(C)C2)c(F)cc2c(=O)c(C(=O)O)cn(C3CC3)c12 (stereo not given) | ? | - | ? | 18.4µM | 23.1µM
CC(=O)C1(O)CCC2C3CC(C)C4=CC(=O)C=CC4(C)C3(F)C(O)CC21C (stereo not given) | ? | -54 | ? | ? | -
CCCSc1ccc([C@@H]2[C@H]3C(=O)N(CC)C(=O)[C@H]3[C@]3(C(=O)OC)CCCCN23)cc1OC | - | - | ? | - | ?
O=[N+]([O-])c1cc(NCCO)c(N2CCCCCC2)c2nonc12 | - | - | - | - | -
CCCCCCCCCCC1=C(C)C(=O)C(OC)=C(OC)C1=O | . | . | - | . | ?
COc1ccc(-c2csc3nc(C)nc(N4CCCCC4)c23)cc1OC | 16.4µM | - | ? | ? | 14.6µM
Cc1nn(-c2ccccc2)nc1C(=O)Nc1ccc2[nH]ncc2c1 | - | - | - | - | 20.6µM
CCOC(=O)c1cnc2ccc(OCC)cc2c1Nc1cc(Cl)c(OC)cc1OC | . | . | 15µM | . | 26µM
CCCOC(=O)c1cccc(Nc2nc(CCC)cc(=O)[nH]2)c1 | . | . | 16µM | . | 15µM
COc1ccc(/C=C2/SC(=O)N(CC(=O)Nc3cc(C)on3)C2=O)cc1OC | - | - | - | - | -
COc1ccc(S(=O)(=O)Nc2c(C)n(C)n(-c3ccccc3)c2=O)c(Cl)c1Cl | - | - | - | - | -
CN(CCO)c1ccc2c(c1)OC[C@H](Cc1ccccc1)NS2(=O)=O | - | - | - | - | -
O=C(Nc1ccc(Br)cc1)c1ccc(F)c(S(=O)(=O)NC2CCCCCC2)c1 | . | . | 2.91µM | . | 1.64µM
